# PubChem BioAssay (NCATS)
# Records with an inconclusive call do not appear. Where a call stands in place of a potency, no number is given. The source made the active and inactive calls. Calls come from the whole dose curve; as a rule, active = well fitted curve in the direction sought with a large enough effect; inconclusive = small, poorly fitted or top-dose-only effect, or another doubt; inactive = no such curve, though single readings can be large; an effect the other way counts as inactive or inconclusive.
# Tests used:
# [1] = target: Rap guanine nucleotide exchange factor 3 (Homo sapiens) (UniProt O95398); test: Counterscreen qHTS for agonist of cAMP-regulated guanine nucleotide exchange factor 3 (EPAC1) (AID 1645889); note: nearly all actives have a fitted effect of over 40% in size; note: potency is the fitted concentration of half-maximal effect
# Procedure, shortened: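 Rap1B–BODIPY-GDP (250 nM) with 50 uM GDP; compounds pin-transferred to 9.74 nM–152 uM final (activator) or from 7.32 nM upwards (inhibitor). Fluorescence Ex/Em 480/540 nm read at 5 and 30 min, then after adding cAMP or buffer, at room temperature.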
# [2] = Viability counterscreen for agonist of constitutive androstane receptor (CAR) against the NCATS DSHEA and TCM libraries (AID 1794838);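 note: cells exposed to compound for 24 h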
# Procedure, shortened: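 In agonist mode, PK11195 is added at 0.75 uM final to HepG2-CYP2B6-hCAR cells dosed with test substances. Cultures incubate 24 h at 37C before a protease-based fluorogenic viability readout.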
# [3] = target: Nuclear receptor subfamily 1 group I member 3 (Homo sapiens) (UniProt Q14994); test: Primary qHTS for agonist of constitutive androstane receptor (CAR) against the NCATS DSHEA and TCM libraries (AID 1794839);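 note: HepG2 cells expressing human CAR with a CYP2B6 reporter plus PK11195 antagonist; luciferase reporter luminescence read with ONE-Glo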
# Procedure, shortened: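 Cells stably carrying hCAR and a CYP2B6 reporter (HepG2 background) are seeded and allowed 5 h to adhere. Substances at multiple concentrations are added alongside 0.75 µM PK11195, and luciferase signal is measured after 24 h.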
# [4] = Viability counterscreen for antagonist of constitutive androstane receptor (CAR) against the NCATS DSHEA and TCM libraries (AID 1794837);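 note: compound exposure lasted 24 h before viability reading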
# Procedure, shortened: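 Fluorescence from CellTiter-Fluor reports live-cell protease activity in HepG2-CYP2B6-hCAR cells treated for 24 h with substances alongside 48 uM CITCO.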
# Chain of Nuclear receptor subfamily 1 group I member 3 (Homo sapiens) (Q14994 whole entry, looked up): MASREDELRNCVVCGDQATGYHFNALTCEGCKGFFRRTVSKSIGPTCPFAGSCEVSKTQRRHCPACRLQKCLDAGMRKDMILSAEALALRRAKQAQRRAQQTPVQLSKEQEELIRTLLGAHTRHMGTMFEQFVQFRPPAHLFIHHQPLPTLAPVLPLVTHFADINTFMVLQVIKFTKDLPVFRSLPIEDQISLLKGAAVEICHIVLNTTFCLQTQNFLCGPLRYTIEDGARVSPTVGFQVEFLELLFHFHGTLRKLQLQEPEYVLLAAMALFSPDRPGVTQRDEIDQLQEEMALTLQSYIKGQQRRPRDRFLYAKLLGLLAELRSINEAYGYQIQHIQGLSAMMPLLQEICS
SMILES,Potency [1],outcome [2],outcome [3],outcome [4]
O=c1c(O)c(-c2ccc(O)c(O)c2)oc2cc(O)cc(O)c12,inactive,inactive,inactive,
CCOC(=O)Nc1ccc(NCc2ccc(F)cc2)nc1N,4.47 µM (active),,,
Cn1c(=O)c2c(ncn2C)n(C)c1=O,,inactive,inactive,inactive
